This passage reports z-score results from PubChem BioAssay AID1508600 (Functional Genomics Laboratory (NCATS/FGL), 2020).

The campaign covered roughly 53,000 sequences. About 3,700 (7%) were called active.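 Rule for the calls: active = gene knockdowns whose robust z-score for IL-1 alpha signal is at least 2 or at most -2, so actives lie on both sides; inactive = the rest.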 The sample as a whole holds a higher share of actives than the screen did.

The nature of this test: Components of the Cytosolic LPS Sensing Pathway: Gene Identification via Genome-wide siRNA Screen.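 Note: robust z of the log signal after scaling to non-targeting control siRNA wells of the plate.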 The settings on record: RAW264.7 macrophages, IL-1a HTRF, actives lie on both sides, screened at 100 nM (by protocol), cells primed 5 h with Pam3CSK4 first. The essentials:
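Knockdown: 100 nM siRNA, 48h, RAW264.7. Stimulation: Pam3CSK4 5 h, then LipidA via TransIT-TKO 24 h. Output: supernatant IL-1a HTRF, negative-control-normalized, log robust z-score; viability by CellTiter-Glo.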
A general note: In TR-FRET formats the signal depends on donor and acceptor labels being close together.
As to GGUCAAGACGGUCUACCGATT against Rab3d, the z-score is -0.571 (inactive). CCAUUGCAUGCAAUGACUATT against S100a10: the z-score is -1.25 (inactive). In the case of GGAACAAGAGAAUGAUGAATT against Col5a2, the z-score was 0.343 (inactive). Next, GGACAAUAGAUGUGUUUGATT against Ddb2: 1.57 (inactive); GGUUUCUGCCCAGAGUCUATT against 2010106E10Rik: -2.78 (active). Next, GGUGAGAUUACUGAAAGAATT against Plod2: -0.0899 (inactive); GGUUCAAGUGACCAAGUUCTT against Odf3: -0.487 (inactive). As to “AGUUCCAGGCGCAGAAACCTT against D8Ertd738e”, the z-score was 1.46 (inactive). Turning to GCAACCUGUCAUUUUGUGATT against Olfr1134, the z-score was -1.74 (inactive). Next, GGUGACUCUGAUUCUCAUATT against Slc22a13: -0.176 (inactive); “GGCUGUUCGGGUGACUAUUTT against Il17re”: -2.83 (active); GGGUCCUAAGGGAUUUAUUTT against Klf16: -0.49 (inactive). Next, CCCACCACAAGCUAAUACATT against Ubac1: -0.0826 (inactive); CGAUGACAUCAGGAUUGUUTT against Adgrg7: -0.124 (inactive). Next, CCAUUUUUGCUCAAUUUGCTT against Eif1ax: -0.943 (inactive). For the sequence GGCAUGAUGUUCAUGGAUATT against Nup62, the z-score is -2.04 (active). The figure for GGGAGAGAUGUCAUUGCACTT against Eif4a3 is -1.9 (inactive). Turning to GGAGCUCCUACCAAGACUUTT against Klhl38, the z-score was 1.07 (inactive).

Regarding GCAAUGGAACUAUUAUUCATT against Cd28, the z-score is 2.48 (active). The figure for CGGUAAUCAUUGCUGUUCUTT against H2-K1 is 1.05 (inactive). Next, GGGAGCGGAGCAAACAUAATT against Olfr1370: 0.675 (inactive); GGUGGUGGCAGAAAUGAAUTT against Dpep2: -0.946 (inactive); GCUGAUCCACGACUACUUGTT against Rab10os: 1.24 (inactive). On to CCUUCCUACCGGAGAAUGATT against Capn6, for which the z-score was -0.341 (inactive). For UGCUGGUAGACCUAGUAGCTT against Olfr1137, the z-score is -2.1 (active). The figure for GCUGGCUAGAAUCUUACCCTT against Aph1c is 0.554 (inactive). The figure for GGACACAGAUAGAAAUACUTT against Glo1 is 2.73 (active). Next, CCAAUAACUCUAAAUAGGCTT against Trhr: 0.308 (inactive).

Consider GGAAAGAAGGACAUGUUGCTT against Fbxo2, for which the z-score is -1.22 (inactive).

With GGUCAGCGAACCACGAUAATT against Olfr314, the z-score is -0.792 (inactive). As to GCACUAGCAGGAUUCAUUGTT against Gabrb2, the z-score was -1.25 (inactive). GGAUCAAAUUCUACCUUAGTT against Tbc1d5: the z-score was -0.595 (inactive). The figure for GCUUACAAGGCAUGUAUGATT against Rccd1 is 3.46 (active); for GGUUAAGAUUCCAGAGCCATT against Prune1 it is -0.297 (inactive); for GGUGGUCUACAGAAAAUUCTT against Ncf1 it is -0.908 (inactive). The figure for GGAGAAAACCUAGAAAUUUTT against Galnt1 is 0.238 (inactive); for GGGAAAUGACCUUCAUUGGTT against Rbl2 it is 1.05 (inactive). The figure for GCCUAUGCUCAACUUCUCGTT against Thap4 is -3.31 (active); for GGGUAGUUAUGACUAAAUUTT against Etl4 it is 1.31 (inactive). Take CCUCCUAAGGAUGAAGAUUTT against Calml4: the z-score was 0.654 (inactive). The figure for CGGAGCAUUGGGACAAUUUTT against Olfr690 is 1.1 (inactive); for GGCUUGCAUAUCUAUUGGATT against Map2k6 it is 2.61 (active). In the case of CCAGUACCCGUCUGAAAAGTT against Olfr215, the z-score was -0.457 (inactive). Turning to GCGUAUUACACCCUUGGAATT against Terf1, the z-score is -0.462 (inactive). Consider GCGAGUCUAUGUGUUCCCUTT against Cox4i2, for which the z-score was 0.187 (inactive).

Turning to GGCUUUUGUCAAACAGCAUTT against Ins1, the z-score was -2.9 (active). GACAAGGUGCCAUACCAUUTT against Olfr351: the z-score was -0.373 (inactive). For the sequence GCUGAUAAACCACUUGUGATT against Olfr1287, the z-score was -0.804 (inactive). Next, CGUACUAUAGUAAAUCCAGTT against Clk1: 2.4 (active); GGUUCAGGUUCUUCUAAAATT against Cd109: 1.42 (inactive). With GGAACAGCUAAAGUUGGGATT against Kcnj9, the z-score was 0.5 (inactive). The figure for GGGCAAUGAAUGACAUUGGTT against Gabrd is -0.368 (inactive). Take CGACAGACAUCGCUAUAAUTT against Gm11437: the z-score is -0.296 (inactive). The figure for GGAACAUCUUUCUUCUCCATT against Abhd4 is -0.869 (inactive). The figure for GGCAGUGGAGCUGGACAAATT against Nkx2-5 is 2.45 (active). Next, GGCAGAAGCCGUUAGAGAUTT against Cep295nl: 0.35 (inactive); GGGAUAAAGAGAGACCCAATT against Flywch1: 0.889 (inactive); CCAGCAUUAUCCAUAUCAATT against Nat2: 0.786 (inactive). Regarding GGAGCUCAUGGAAAUCUGUTT against Pfpl, the z-score was 0.446 (inactive). The figure for GGUGAUCCUUCUUUUUUACTT against Sgo1 is -2.01 (active); for GGUUCUCUACAAAGUAAGUTT against Slc35e1 it is -0.0459 (inactive); for GGUGGUUACACAAGGAACATT against Phgdh it is -0.314 (inactive).

For the sequence GGCUCAAAGCCAAUCUGAATT against Recql4, the z-score was 2.06 (active). Next, CCCUAGACUUGAGAGUUUUTT against Eif2s1: 1.29 (inactive); GCACAUGGGAGACUAUGAATT against Necab2: -1.14 (inactive). Next, GCUACUGUGUCGGUCACAUTT against Olfr514: 0.753 (inactive). On to GGGAGAAGGUGGAAAUACUTT against Hdgfl3, for which the z-score is 1.63 (inactive). The figure for GCCAAUCUCUGCUAGAUACTT against Slc46a1 is 0.447 (inactive); for GAAGUCCUGGGACUUUAUGTT against Nudt14 it is 0.208 (inactive); for GGACUUCAACUUGAUGGAGTT against Add2 it is 2.02 (active). Consider GGAGUUUUCUCGAAACUUCTT against Fate1, for which the z-score was 0.993 (inactive).

In the case of GGCUGUGCUCAGGAUCAAATT against Olfr683, the z-score is 2.37 (active). Take CCUUUCCUAACUUGAUCACTT against Cbr2: the z-score was 0.443 (inactive).

For the sequence GGUCCUUAACCGCUAUGCATT against Esrp2, the z-score is 0.294 (inactive). The figure for GCAUCAGGCCCGUUCAGAATT against Ddx4 is 3.23 (active). Next, GGAUUUCCUGUUCUUUCUATT against Prmt5: 0.168 (inactive). On to GCUAAUGACACCACUUUUGTT against Aldh9a1, for which the z-score is -0.379 (inactive).

On to GCACCUCCUGGGAUUACAUTT against Crp, for which the z-score is 0.412 (inactive). The figure for GCGACUGUACAACGAAUUGTT against Clp1 is 3.34 (active). For the sequence GGCAUGACUUCCACAUGAATT against Pdcd1, the z-score is 0.672 (inactive). Turning to GCUGAGUUCAUUGCAAUGCTT against Cyp4a12b, the z-score was 0.274 (inactive). For the sequence GGACUAUCCUCACUCCCUUTT against Pigo, the z-score is -0.0578 (inactive).

On to GCCACGACAACAAAUCCCATT against Lbr, for which the z-score is -2.62 (active). The figure for GGCCAGAACUACGAAGCCATT against Capn12 is 0.981 (inactive). With GGACAAGAGGAGCUUUUGCTT against Id3, the z-score was -0.446 (inactive). For GGACUUUUACCAGUUCUCCTT against Ece2, the z-score was -2.43 (active). In the case of CCAUACUACGGAUGUUUGATT against Calb2, the z-score is 0.677 (inactive). The figure for GGUUGACCUGUGCUUUUCGTT against Arr3 is -0.625 (inactive); for GGUUUUCACCAUAUGCAGCTT against Zfp353-ps it is 0.267 (inactive). On to CCGAUUAAAAGAGUGUUUGTT against Nudt8, for which the z-score is 1.85 (inactive). For GUCCCACUGUCCAGUUACATT against Gm9946, the z-score is -0.565 (inactive). Regarding GGGUGAUCUGUAGUAUUUUTT against Olfr574, the z-score is -0.879 (inactive). With CCAGAUUAUCCGUUUAAACTT against Ube2e2, the z-score was 0.242 (inactive). Next, GGAACUGAUGAUGGACCAGTT against Slc4a1: 3.39 (active); CCUUAACAUGUUUCAUCUATT against Sap30: 0.584 (inactive). With GCAGCACAGUACUAUCUCGTT against Ttc4, the z-score was -0.339 (inactive). The figure for GGUUCUCCAAGGAAAGAGGTT against 2310002L09Rik is 2.8 (active); for GGUGACCAAAAAAGCUUUATT against Pax9 it is 1.37 (inactive).

For the sequence GGACAAAAGCAAAGAAAAGTT against R3hdm2, the z-score is -0.822 (inactive). Next, CGCUGUUUGUUCAAGAGGATT against Thbs1: 1.05 (inactive); GCUGAUUUCUCAAACAUGATT against Serpinb10: -0.489 (inactive); CCUUUUUGAGGAAUUUGGATT against Scaf8: -0.0964 (inactive). For GCACCUGAUUAAGUUGCAUTT against Med15, the z-score is -2.11 (active). The figure for GGAAUAUGUGUGGACUAGATT against Tor3a is -0.265 (inactive); for GCAUUUAUAAUUGCUGAACTT against Cbx1 it is -0.637 (inactive). The figure for GCGAAGCGAAUCCUUUUUCTT against Fosl2 is 0.0982 (inactive); for CCAGCUCUCGAUUCCAUCATT against Fem1a it is 0.615 (inactive). The figure for GGAACAAGGUAAAAUACAUTT against Nthl1 is 3.88 (active).
